PERK inhibitor: human PERK inhibition, primary cell-based screen. Q9NZJ5. inhibition, % at 5.6 µM. hit rate 0.17% among 220,000. CHO PERK-DD fusion, SEAP luminescence translation reporter;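 active = inhibition above the mean inhibition of all tested compounds plus 3 SD, set separately per screening campaign, cut at about 2.9% in these data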;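 note: PERK kinase domain activated by AP20187 dimerizer at 100 nM; 0% = DMSO with dimerizer and 100% = rapamycin at 8.4 µM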
PABP FP inh: PABP-poly(A) binding inhibition. P11940. PABP-poly(A) RNA binding, fluorescence polarization. inhibition, % at 35 µM. hit rate 1% among 290,000. AID 2014;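 note: calls also rest on retests at 20 µM and on dose response follow-up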
GRK2 aptamer HTS: blocks RNA aptamer binding to human GRK2; bead flow cytometry, FAM-aptamer displacement from GRK2; inhibition of aptamer binding, % at 10 µM; hit rate 0.59% among 330,000; AID 488847;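 active = inhibition of aptamer binding above 40%, roughly 3 SD of noise, on plates passing a quality check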;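 note: median bead fluorescence of bound FAM aptamer so fluorescent compounds give negative values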
MLLE-PAM2 inh: blocks PAM2 peptide binding to the PABP1 MLLE domain. P11940. GST-MLLE / FITC-PAM2 fluorescence polarization. inhibition, % at 20 µM. hit rate 0.36% among 360,000; in the data active = inhibition above about 35%, passing the limit was not always enough;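 note: plate controls were DMSO wells with GST-MLLE for no effect and wells lacking GST-MLLE protein for full effect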
eIF4H inh: inhibitors of RNA binding by human eIF4H; Q15056; eIF4H fluorescence polarization binding assay; inhibition, % at 35 µM; hit rate 0.94% among 290,000; AID 2012;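 note: calls also rest on retests at 20 µM and on dose response follow-up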
Starred values were filed as active, the others as inactive; ? = inconclusive; . = no result given; + = active, no number. Rows were chosen to be rich in hits. Some 1.9% of all compounds tested hit in one or more screens of this group. Unless noted, the rule behind the calls is not given here.

SMILES	PERK inhibitor	PABP FP inh	GRK2 aptamer HTS	MLLE-PAM2 inh	eIF4H inh
CCn1c(C)nc2cc(S(=O)(=O)Nc3ccc(C)cc3)ccc21	1	51*	1	-139	8
CCOC(=O)N1CCN(C(=O)COc2ccc3c(c2)C(=O)CC(C)(C)O3)CC1	0	79*	5	-4	?
COc1cc(C2C(C#N)=C(N)N(c3cccnc3)C3=C2C(=O)CCC3)ccc1O (stereo not given)	1	70*	2	0	51*
COc1ccc(CCN2C(=O)NC(NC(C)=O)(C(F)(F)F)C2=O)cc1OC (stereo not given)	0	83*	1	-5	-3
CN(Cc1nccn1C)C(=O)C1CCC(=O)N(CCc2ccc(Cl)cc2)C1 (stereo not given)	.	-9	0	12	-2
O=C(CNCc1ccc(Cl)cc1)Nc1cc(S(=O)(=O)N2CCCC2)ccc1Cl	.	.	.	5	.
Cc1ccc2c(c1)C1C=CCC1C(C(=O)O)N2 (stereo not given)	0	5	68*	.	89
COC(=O)c1ccc2c(=O)sc(N3CCC(C(N)=O)CC3)nc2c1	1	-7	2	44*	-9
C=CCNc1nnc(Cc2ccc(C(C)C)cc2)c(=O)[nH]1	.	6	5	12	-4
O=c1c(-c2cc3ccccc3o2)[n+]([O-])c2ccccc2n1OCc1ccccn1	-1	61*	12	2	85
Cc1ccc(N2CCN(C(=O)c3cc(-c4ccc(F)cc4)[nH]c3C)CC2C)cc1 (stereo not given)	.	25*	0	-14	?
CCc1ccc(CNC(=O)C2CC(=O)N(C3CCCC3)C2)cc1 (stereo not given)	.	2	0	3	-6
CCOc1ccc(C2C(C#N)=C(N)SC(N)=C2C#N)cc1OCC	.	122	0	-27	122*
OC(c1ccc(F)cc1)c1nc(-c2cccc(C(F)(F)F)c2)cs1 (stereo not given)	.	.	.	-5	.
CCOc1ccccc1C1C2C(=O)N(c3ccccc3)C(=O)C2ON1c1ccccc1 (stereo not given)	2	-4	94*	9	-7
Cc1cccc(NC(=S)NC(=O)c2ccco2)c1C	.	-6	0	34	0
Cc1nc(SCC(=O)NC2(C#N)CCCC2)n(CC(C)C)c1C	.	.	.	-70	.
COc1ccccc1NC(=O)C1CCN(S(C)(=O)=O)CC1	.	-3	.	1	-2
Cc1cccc(CN2CCCC(C(=O)N3CCCCC3)C2)c1 (stereo not given)	.	13	0	2	2
COc1ccc(NC(=O)CSc2nnc(NC(C)=O)s2)c([N+](=O)[O-])c1	0	2	0	37*	2
Cc1nn(CC(C)C)c(Cl)c1C(=O)N(C)CC(=O)Nc1ccc(Cl)cc1	.	.	.	-1	.
Brc1ccc(-c2nn3c(-c4ccco4)nnc3s2)o1	0	70*	2	18	66*
CC(C)Oc1ccc(CNC(=O)Cn2ccc3cc(S(=O)(=O)N4CCCC4)ccc32)cc1	.	-2	2	3	-11
CN(Cc1cnc2nc(N)nc(N)c2n1)c1ccc(C(=O)NC(CCC(=O)O)C(=O)O)cc1C(F)(F)F (stereo not given)	.	.	.	21	.
C=Cc1ncc(OC)c2c1[nH]c1ccccc12	.	.	0	7	.
SMILES	PERK inhibitor	PABP FP inh	GRK2 aptamer HTS	MLLE-PAM2 inh	eIF4H inh
CC1CCN(c2ccccc2NC(=S)NC(=O)C(C)(C)C)CC1	1	70	0	39*	-5
CCOC(=O)c1ccc(N2C(=O)C3C(/C=C/c4ccccc4)OC4(C(=O)c5ccccc5C4=O)C3C2=O)cc1 (stereo not given)	0	+	0	0	57
N#Cc1c(NC(=O)C2CC=CCC2C(=O)O)sc2c1CCCCCC2 (stereo not given)	1	0	73*	22	19
O=C(Cn1c2c(c(-c3ccccc3Cl)cc1=O)CCC2)NCCCN1CCOCC1	0	-5	1	15	2
O=C1Nc2ccc(C(F)(F)F)cc2N2CCCC12 (stereo not given)	.	-10	0	.	-9
O=C(NC(=S)Nc1ccc2c(c1)OCO2)c1ccccc1	2	6	0	17	0
Cc1ccc([N+](=O)[O-])cc1NC(=S)NC(=O)c1cccnc1	-1	-9	1	41*	-5
CC(=O)C1=CCC(c2ccccc2Cl)N(S(=O)(=O)c2ccc(C)cc2)C1 (stereo not given)	.	.	.	-11	.
CCOC1=C2CN(S(=O)(=O)c3ccc(C)cc3)[C@H](c3ccccc3)C[C@H]2[C@H]2C(=O)N(c3ccccc3)C(=O)[C@H]2C1	.	.	.	2	.
CC(C)CC(NC(=O)C(COCc1ccccc1)NC(=O)OC(C)(C)C)C(=O)NN (stereo not given)	0	68	0	11	+
O=C(CCCc1ccccc1)Nc1nncs1	2	65	0	8	-4
C#CCOCCOCCOCCNc1nc(N2CCOCC2)nc(N2CCN(C(=O)[C@H](Cc3cc4ccccc4[nH]3)n3cc([C@@H](N)CC(C)C)nn3)CC2)n1	0	-1	.	7	1
COc1ccc(NC(C)=[N+](C)CCNS(=O)(=O)c2ccc(Cl)cc2)cc1Cl	.	.	5	-122	.
